Assay outcomes from PubChem BioAssay.
RecA intein inh: inhibitors of M. tuberculosis RecA intein splicing | P9WHJ3 | cell-free RecA intein splicing, fluorescence | inhibition, % (no concentration beside the values) | 290,000 tested, 0.75% active; in the data active means inhibition above about 30%;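 further: 0% = vehicle wells and 100% = reference inhibitor control wells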
PfHsp40 rescue: restores yeast growth despite PfHsp40 toxicity | S. cerevisiae expressing PfHsp40, growth rescue, ATP luminescence | growth rescue, % at 12.5 µM | 340,000 tested, 0.68% active; in the data active means growth rescue above about 28%, passing the limit was not always enough;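 further: yeast W303a lacking pdr1 and pdr3 grown in galactose medium; growth measured after three days at 30 °C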
BJeLR lethal: BJeLR cell viability loss; BJeLR (HRASV12) viability, CellTiter-Glo ATP luminescence, 48 h; inhibition, % (no concentration beside the values); 300,000 tested, 0.17% active; AID 1554; in the data active means inhibition above about 50%
PriA SSB inh: inhibitors of Klebsiella pneumoniae PriA binding to SSB C-terminal tail. AlphaScreen SSBct-PriA binding, biotinylated peptide. inhibition, % at 33 µM. 430,000 tested, 0.6% active; in the data active means inhibition mostly above about 37%, no sharp cut-off; inactive means mostly below about 20%;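 further: plate controls were negative control peptide for no effect and reference peptide for full effect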
PrPC surface inh: inhibitors of human cell surface prion protein PrPC; 370,000 tested, 0.43% active; P04156; inhibition, % at 13.8 µM; TR-FRET read-out; in the data active means inhibition above about 24%; further: 0% = median of the test wells and 100% = reference compound wells
PrP UTR inh: inhibition of PrP 5' UTR reporter expression. cell-based PrP 5' UTR mRNA reporter, plate reader. AID 488862. inhibition, % (no concentration beside the values). 340,000 tested, 0.35% active; in the data active means inhibition above about 52%; further: 0 = median of the neutral control wells
* marks the source's active call; other numbers are inactive results; i = inactive; x = no result given; ! = not confirmed by another sample. A selection: hits, their analogues and other compounds. The true share with any hit is near 1.9%.

SMILES	RecA intein inh	PfHsp40 rescue	BJeLR lethal	PriA SSB inh	PrPC surface inh	PrP UTR inh
CCC1CCCCN1C(=O)CSc1cccc2cccnc12 (stereo not drawn)	x	x	x	10.5	x	x
S=C(Nc1ccccc1)Nc1ccccn1	x	x	x	x	1.4	x
Oc1ccc(CCc2c(F)cccc2F)c2cccnc12	x	x	x	x	3.9	x
O=[N+]([O-])c1ccc(NC(=S)NCc2ccc(F)cc2)cc1	7.0	109.3*	-5.0	14.7	6.4	-28.4
CCC(=O)NC(=S)NNC(=O)c1ccc(OC)cc1	x	6.4	4.7	0.8	1.9	-1.2
CCc1cc(C(=O)NNC(=S)Nc2cc(C)ccc2C)cs1	4.1	1.1	-0.3	-6.4	0.3	-22.2
CC(C)c1ccc(NC(=O)Nc2c[nH]c3ccccc23)cc1	x	x	x	39.0*	x	x
c1nc2c(c(N3CCCCC3)n1)CCCC2	x	x	x	-19.0	x	x
Cc1nc2ccc(NC(=O)c3cccs3)cc2s1	-0.1	37.1*	3.5	-0.8	11.3	-50.6
CCCN1CCCc2cc(CCNS(=O)(=O)c3ccc(F)cc3C)ccc21	x	x	x	51.0*	x	x
CSc1cccc(C(=O)Nc2cccc3ccccc23)c1	x	x	x	1.0	x	x
COc1ccc(/C=N/Nc2ccc([N+](=O)[O-])cc2)cc1O	-1.8	41.5*	-23.0	x	-48.2	-70.4
COc1ccc(CN(CC(O)COCc2ccccc2)S(=O)(=O)c2ccccc2Br)cc1OC (stereo not drawn)	x	0.0	x	-0.5	-3.2	-24.4
Cc1nc(-c2ccccn2)n[nH]1	x	x	x	99.0*!	x	x
COc1ccccc1NC(=O)CCSCCC(=O)Nc1ccccc1OC	4.7	45.0*	-8.7	-1.4	0.9	-18.8
COc1ccc(C(O)=C2C(=O)C(=O)N(CCCN3CCOCC3)C2c2ccc(C(C)C)cc2)cc1 (stereo not drawn)	x	x	x	-9.3	x	x
CC(C)CCNC(=O)c1ccc2c(c1)C(=O)c1ccccc1-2	x	x	x	3.0	x	x
COCc1ccc(O)c2ncccc12	2.2	0.8	9.6	94.1*	-3.5	-4.6
O=c1[nH]c2cc([N+](=O)[O-])ccc2c2ccccc12	x	0.5	x	-2.9	-24.7	-5.6
NS(=O)(=O)c1ccc(NN=C2CCCCC2C2CCCCC2)c([N+](=O)[O-])c1 (stereo not drawn)	x	x	x	39.8*	x	x
Cc1cc(N/N=C/c2ccccc2[N+](=O)[O-])nc(-n2nc(C)cc2C)n1	0.5	54.8*	0.2	i	8.0	-13.0
O=C(CN1CC(=O)Oc2ccccc21)OCC(=O)c1ccccc1	6.8	-0.3	-5.2	92.4*	2.8	-19.3
COc1ccc(C2(CNC(=O)c3ccccc3S(=O)(=O)C(F)F)CCCC2)cc1	x	x	x	-12.0	x	x
O=C1CSC(=S)N1N=Cc1ccccc1O	x	0.2	x	30.3	8.5	-19.1
O=C(NCC1CCN(c2cnccn2)CC1)C1(c2ccc(F)cc2)CC1	x	x	x	-16.0	x	x
SMILES	RecA intein inh	PfHsp40 rescue	BJeLR lethal	PriA SSB inh	PrPC surface inh	PrP UTR inh
O=C(Cc1c[nH]c2ccccc12)N1CCC(Oc2ncccc2Cl)CC1	x	x	x	17.0	x	x
CCCN(CCC)c1ccc(C(=S)N2CCOCC2)cc1	x	x	x	37.0*	x	x
Clc1ccc(OCc2nc(-c3ccccn3)n[nH]2)cc1	4.5	1.8	-6.9	63.5*	11.8	-0.3
Cc1ccc(C)c(NC(=S)NNC(=O)c2csc3c2CCCC3)c1	11.5	42.1*	3.9	-0.2	-0.8	-14.3
Cc1cc(C)n(-c2ccc(C(=O)NCc3cccs3)nn2)n1	x	x	x	-1.0	x	x
Cc1ccc(NC(=O)Nc2c[nH]c3ccccc23)cc1Cl	x	x	x	-10.0	x	x
COc1cnc(-c2ccccn2)nc1Sc1ccc(F)cc1	4.4	37.4*	-1.9	10.7	6.9	-15.2
O=C(NCCN1CCOCC1)c1ccc(Cl)c(S(=O)(=O)N2CCCC2)c1	-2.4	-1.0	-9.1	39.4*	4.4	-20.3
CC(=O)N(Cc1cc2c(C)cc(C)cc2[nH]c1=O)C1CCCCC1	1.4	-0.2	-4.5	-5.8	12.1	0.3
CC(=O)ON=C(c1nonc1N)N1CCN(c2ccc([N+](=O)[O-])cc2Cl)CC1	x	x	x	5.4	x	x
Cc1ccc(C(=O)C=C2NCCNC2=O)cc1	x	x	x	2.3	x	x
CCN(CC)c1ccc(/C=N/Nc2nc3ccccc3[nH]2)c(O)c1	29.7	157.6*	60.3*	x	4.2	-4.1
COC(=O)c1cnc2cc(C(F)(F)F)ccc2c1OC	x	x	x	-11.0	x	x
CN(C)S(=O)(=O)c1ccc(C(=O)Oc2coc(CSc3ncccn3)cc2=O)cc1	7.4	94.0*	x	-3.6	3.2	-16.4
COc1cnc(-c2ccccn2)nc1Sc1ccccc1	4.4	267.6*	-2.5	22.2	5.0	-15.9
CC(=O)N1CCC(C(=O)NCC#CCOc2ccc3c(c2)OCO3)CC1	x	x	x	-6.0	x	x
CSCc1cc(N(C)c2ccccc2)nc(-c2ccccn2)n1	8.2	110.6*	3.3	-3.5	4.8	-5.2
COc1ccc(-c2nc3cnccn3c2Nc2ccc3c(c2)OCO3)cc1	4.0	2.8	0.8	36.2	8.5	-6.9
CCn1cc(/C=N\NC(=O)c2ccc3c(c2)c(C)c(C)n3Cc2ccccc2)c(C)n1	24.8	71.7*	35.2	x	12.6	-11.2
CN(C)c1ccc(CCNC(=O)c2ccc(F)cc2)cc1	x	x	x	-11.0	x	x
CCC(C)C1C(C#N)=C(N)Oc2n[nH]c(-c3ccccc3)c21 (stereo not drawn)	4.8	1.3	3.2	0.2	-2.9	-34.5
S=C(NNc1ccnc2cc(Cl)ccc12)Nc1ccccc1Cl	27.9	-1.2	-7.0	40.0*	7.6	-27.5
Cc1nc2ccc(C(=O)Nc3ccccc3Cl)cc2s1	-1.4	76.6*	8.9	-11.5	-0.9	-45.5
Oc1ccc(Cn2ccnc2)c2cccnc12	-13.0	0.4	-0.1	98.9*	2.5	-5.5
CCOc1cc(C2NC(=O)NC(c3ccccc3)=C2C(C)=O)ccc1OCC(N)=O (stereo not drawn)	-3.3	-0.2	-0.5	-13.9	0.1	1.2
O=C(CSc1cccc2cccnc12)N1CCCC1	-3.1	4.6	-6.0	79.0*	-5.8	-7.1
ClC(Cl)(Cl)c1nc2ccccc2n2nncc12	54.9*	0.0	47.7	-19.2	23.1	-5.8
COc1ccc(OC)c(C2CC(=O)C(C)C(c3cc(OC)ccc3OC)N2)c1 (stereo not drawn)	0.3	-1.0	3.1	-11.8	-4.6	-16.6
